Read-out in test [1]: Macrophage colony-stimulating factor (MCSF), CSF1 (gene 1435)
Kind of test: BSK_hDFCGF_MCSF: BioMAP Diversity Plus: hDFCGF Assay for Macrophage colony-stimulating factor (MCSF) Biomarker Activity (AID 2283060). As to conditions: primary human foreskin fibroblasts; actives raise or lower the signal. Put shortly: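 M-CSF levels read by ELISA at 24 h post-dosing in human skin fibroblasts. Parallel cultures stained with SRB assessed cytotoxicity at the same time point; response fitted in both directions against the DMSO baseline.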

Test [2] in a line: BSK_hDFCGF_SRB: Viability Assessment in the BioMAP Diversity Plus: hDFCGF Assay (AID 2283061).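 Note: cells exposed to compound for 24 h before the read.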 As to conditions: primary human foreskin fibroblasts. In a few lines: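 Viability was read as total protein: after 10% TCA fixation, wells were stained with 0.1% sulforhodamine B and read at 560 nm. Primary human foreskin fibroblasts were dosed for 24 h, with bidirectional fitting versus DMSO.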

Read-out in test [3]: TIMP metallopeptidase inhibitor 1 (TIMP1), TIMP1 (gene 7076)
Kind of test: BSK_hDFCGF_TIMP1: BioMAP Diversity Plus: hDFCGF Assay for TIMP metallopeptidase inhibitor 1 (TIMP1) Biomarker Activity (AID 2283062). As to conditions: primary human foreskin fibroblasts; actives raise or lower the signal. In a few lines: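 TIMP-1 measured by ELISA 24 h after chemical dosing of primary human skin fibroblasts, with gain or loss fitted relative to DMSO. Parallel SRB staining (560 nm) monitored overt cytotoxicity.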

Read-out in test [4]: Monokine induced gamma interferon (MIG), CXCL9 (gene 4283)
Kind of test: BSK_hDFCGF_MIG: BioMAP Diversity Plus: hDFCGF Assay for Monokine induced gamma interferon (MIG) Biomarker Activity (AID 2283063). As to conditions: primary human foreskin fibroblasts; actives raise or lower the signal. Put shortly:
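Human primary foreskin fibroblasts in the hDFCGF system, exposed to test chemical for 24 h; MIG measured by ELISA. Bidirectional curve fitting against DMSO negative control as activity baseline.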

Read-out in test [5]: Matrix Metallopeptidase 1 (MMP1), MMP1 (gene 4312)
In words: BSK_hDFCGF_MMP1: BioMAP Diversity Plus: hDFCGF Assay for Matrix Metallopeptidase 1 (MMP1) Biomarker Activity (AID 2283064). As to conditions: primary human foreskin fibroblasts; actives raise or lower the signal. In a few lines:
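Primary human foreskin fibroblasts exposed to chemicals for 24 h; MMP1 measured by ELISA. Cytotoxicity tracked by SRB staining in parallel cultures; bidirectional fit relative to DMSO.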

Read-out in test [6]: Vascular cell adhesion molecule 1 (VCAM1), VCAM1 (gene 7412)
In words: BSK_hDFCGF_VCAM1: BioMAP Diversity Plus: hDFCGF Assay for Vascular cell adhesion molecule 1 (VCAM1) Biomarker Activity (AID 2283065).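 For AC50: VCAM-1 protein level quantified by ELISA after 24 h chemical exposure.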 As to conditions: primary human foreskin fibroblasts; actives raise or lower the signal. In a few lines: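 ELISA readout of VCAM-1 on human dermal fibroblast primary cultures, 24 h after chemical exposure. Gain or loss of signal fitted in both directions against DMSO baseline.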

Read-out in test [7]: Plasminogen activator inhibitor-1 (PAI1), SERPINE1 (gene 5054)
In words: BSK_hDFCGF_PAI1: BioMAP Diversity Plus: hDFCGF Assay for Plasminogen activator inhibitor-1 (PAI1) Biomarker Activity (AID 2283066). As to conditions: primary human foreskin fibroblasts; actives raise or lower the signal. In a few lines:
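PAI-1 levels, determined by ELISA, served as the endpoint in human foreskin fibroblast cultures exposed to compound for 24 h, with DMSO as baseline.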

Read-out in test [8]: Intercellular Adhesion Molecule 1 (ICAM1), ICAM1 (gene 3383)
In words: BSK_KF3CT_ICAM1: BioMAP Diversity Plus: KF3CT Assay for Intercellular Adhesion Molecule 1 (ICAM1) Biomarker Activity (AID 2283067). As to conditions: primary human keratinocytes with fibroblasts; actives raise or lower the signal. Put shortly: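 Cell-surface ICAM-1 was measured by ELISA 24 h after dosing primary human skin keratinocytes co-cultured with fibroblasts. Parallel SRB staining tracked overt cytotoxicity. Gain or loss of signal was fitted relative to DMSO.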

Read-out in test [9]: Interferon-gamma inducible Protein 10 (IP10), CXCL10 (gene 3627)
In words: BSK_KF3CT_IP10: BioMAP Diversity Plus: KF3CT Assay for Interferon-gamma inducible Protein 10 (IP10) Biomarker Activity (AID 2283068). As to conditions: primary human keratinocytes with fibroblasts; actives raise or lower the signal. In a few lines: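 ELISA read-out of IP-10 after 24 h chemical dosing of human skin primary co-culture (keratinocytes, foreskin fibroblasts). Gain or loss of signal relative to DMSO, bidirectional curve fit.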

Test [10] is described as follows: BSK_KF3CT_SRB: Viability Assessment in the BioMAP Diversity Plus: KF3CT Assay (AID 2283069).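 Note: total protein by sulforhodamine B staining as a cytotoxicity measure; read 24 h after compound addition.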 As to conditions: primary human keratinocytes with fibroblasts. Put shortly:
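Human keratinocyte and foreskin fibroblast co-culture exposed to chemical for 24 h. Total protein measured in parallel cultures by 0.1% sulforhodamine B staining after 10% TCA fixation, read at 560 nm; bidirectional fit relative to DMSO.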

Calls of active or inactive are those of the source. Rule for the calls: active = hit-call score of the fitted dose curve at least 0.9, where 1 is the maximum; inactive = score below 0.9.

What is called AC50 is the midpoint of the concentration-response curve, whichever way the signal moves. Consider `CCOP(=O)(SC(C)CC)N1CCSC1=O` (centres undefined), for which the result in test [1], in [2], in test [3], in [4], in [5] and in test [6] was inactive. For the same molecule, the outcome in test [7], in [8] and in test [10] was inactive. Besides, the AC50 in test [9] is 0.704 µM (active).
`C[N+]1(C)CCCCC1`: the result in test [1], in test [2], in [3], in test [4], in test [5] and in [6] was inactive. Also, the result in test [7], in [8], in test [9] and in test [10] was inactive.
With `CCOP(=S)(OCC)SCCSCC`, the result in [1], in test [2], in test [3], in [4], in test [5] and in test [7] was inactive. Also, the outcome in [8] and in test [10] was inactive. Moreover, the AC50 in test [6] is 36.9 µM (active); in [9] it was 37 µM (active).
For the molecule `CC1=NNC(=O)N(/N=C/c2cccnc2)C1`, the result in test [1], in test [2], in test [3], in test [4], in test [5] and in test [6] was inactive. Besides, the outcome in test [7], in [8], in test [9] and in test [10] was inactive.
On to `S=C1NCCN1`, for which the outcome in [1], in [2], in test [3], in test [4], in test [5] and in [6] was inactive. For the same molecule, the result in [7], in test [8], in test [9] and in test [10] was inactive.
Consider `CCOC(=O)COc1cc(-c2nn(C)c(OC(F)F)c2Cl)c(F)cc1Cl`, for which the result in [1], in [2], in test [3], in test [4], in test [6] and in test [7] was inactive. Besides, the result in test [8], in test [9] and in test [10] was inactive. In addition, in [5], the AC50 was 0.148 µM (active).
Turning to `O=c1ccc(=O)[nH][nH]1`, the result in test [1], in test [2], in test [3], in [4], in test [5] and in test [6] was inactive. In addition, the outcome in [7], in test [8], in [9] and in [10] was inactive.
On to `C=C(C)[C@H]1Cc2c(ccc3c2O[C@@H]2COc4cc(OC)c(OC)cc4[C@@H]2C3=O)O1`, for which the outcome in test [1], in test [2], in [3], in test [4], in [5] and in test [7] was inactive. Moreover, the outcome in test [8] was inactive. In addition, the figures for the AC50 in [6], in [9] and in test [10] were 7.69 µM (active), 31.8 µM (active) and 3.97 µM (active), respectively.
As for `CCCOCC(=Nc1ccc(Cl)cc1C(F)(F)F)n1ccnc1`, the AC50 in test [1] was 24.3 µM (active); in test [2] it was 30.4 µM (active); in [3], 32 µM (active); in test [5], 33.2 µM (active); in [6], 27.9 µM (active); in test [7] it was 26.3 µM (active). The AC50 was 29.7 µM (active) in test [8], 29.1 µM (active) in test [9] and 32.7 µM (active) in [10].
Regarding `CN(C)C(=O)Nc1cccc(C(F)(F)F)c1`, the outcome in test [1], in [2], in [3], in [4], in test [5] and in test [6] was inactive. For the same molecule, the result in test [7], in test [8], in test [9] and in test [10] was inactive.
For the molecule `CSc1nc(NC(C)C)nc(NC(C)C)n1`, the result in test [1], in test [2], in [3], in test [4], in test [5] and in test [6] was inactive. For the same molecule, the result in test [7], in [8], in [9] and in test [10] was inactive.
Turning to `Cc1cc(C2CC2)nc(Nc2ccccc2)n1`, the outcome in test [1], in test [2], in [3], in [4], in test [5] and in test [6] was inactive. The outcome in [7], in [8] and in test [10] was inactive. Also, in [9], the half-maximal activity concentration (AC50) is 20 µM (active).
As to `FC(F)C(F)(F)OCC(Cn1cncn1)c1ccc(Cl)cc1Cl` (centres undefined), the results for the AC50 in test [1] and in [7] were 23.4 µM (active) and 19.4 µM (active), respectively. In addition, the result in test [2], in test [3], in [4], in test [5], in [6] and in test [8] was inactive. The result in test [9] and in test [10] was inactive.
On to `CCCCSP(=O)(SCCCC)SCCCC`, for which, in test [1], the half-maximal activity concentration (AC50) is 14.6 µM (active). Moreover, the outcome in test [2], in test [3], in test [4], in test [5], in [6] and in test [7] was inactive. For the same molecule, the result in test [8], in test [9] and in test [10] was inactive.
In the case of `N#CSCSC#N`, the concentration at half-maximal activity (AC50) was 1.93 µM (active) in [1]; 0.66 µM (active) in [2]; 1.78 µM (active) in [4]; 3.17 µM (active) in test [5]; 1.71 µM (active) in [6]; 2.32 µM (active) in [7]. The AC50 was 5.57 µM (active) in [8], 8.38 µM (active) in [9] and 4.78 µM (active) in test [10]. In [3], the result was inactive.
`CCOP(=S)(OCC)OC(Cl)C(Cl)(Cl)Cl` (centres undefined): the AC50 in test [1] was 31.8 µM (active); in test [6], 29.4 µM (active); in test [10], 26.7 µM (active). Further, the result in test [2], in test [3], in test [4], in [5], in test [7] and in test [8] was inactive. Also, the outcome in [9] was inactive.
For `CCOP(=O)(NC(C)C)Oc1ccc(SC)c(C)c1` (centres undefined), the outcome in [1], in [2], in test [3], in test [4], in test [5] and in [6] was inactive. In addition, the outcome in [7], in [8], in test [9] and in test [10] was inactive.
For `CCCCOC(=O)c1ccccc1C(=O)O`, the outcome in [1], in test [2], in test [3], in test [4], in test [5] and in test [6] was inactive. Moreover, the result in test [7], in test [8], in test [9] and in [10] was inactive.

The record behind these values is PubChem BioAssay (EPA / NIEHS).
